# Several values for one entry are separate records, joined by “and”; a condition that tells them apart may be missing. Identical values can stand only once. Inconclusive results are not listed. A number with no mark means an inactive call. Activity calls are given as the source filed them. Calls come from the whole dose curve; as a rule, active = well fitted inhibition curve with a large enough effect; inconclusive = small, poorly fitted or top-dose-only effect; inactive = no such curve, though single readings can be large or run the other way.
# Test: qHTS screen for inhibitors of ELG1-dependent DNA repair in human embryonic kidney (HEK293T) cells expressing luciferase-tagged ELG1: MMS Stimulated Assay for probe SAR
# Conditions: HEK293T ELG1-luciferase reporter, 16 h; series mostly up to 46.1 µM; activity change, negative = inhibition: at the top concentration
# From the text: Cancer cells divide rapidly compared to normal cells in the body. During cell division, cancer cells need to duplicate their genome by DNA replication. The failure of genome duplication leads to cancer cells' death. Therefore, inhibitors of DNA replication could specifically kill cancer cells. Based on this concept, many chemotherapeutic agents were developed and have been used to treat cancer patients. However, there are a limited number of agents available in the clinical setting, and some of those that do exist have low efficacy and severe side effects. Therefore, if we can find the compounds that effectively block DNA replication either by directly damaging DNA or by inhibiting other cellular mechanisms, the options for cancer treatment will be broadened. With this in mind, we developed a quantitative high-throughput ELG1-luciferase reporter gene assay. Small molecules that specifically block ELG1 function in response to DNA damage can be identified by monitoring the suppression of luciferase activity. Since ELG1 defines a pathway for repairing DNA damage, agents blocking ELG1 function can be used to sensitize cancer cells to chemotherapeutic agents whose mechanism of action involves the induction of DNA damage. NIH Molecular Libraries Probe Production Network [MLPCN] NIH Chemical Genomics Center [NCGC] MLPCN Grant: R03 MH092164 Assay Provider: Kyungjae Myung, NHGRI, NIH
# ELG1-luc HEK293T cells will be seeded in 1536-well plates at a density of 2,000 cells / well. Approximately 5 hours after plating, compounds will be added to the plate by pin tool transfer and MMS will be added by FRD dispenser (final concentration of MMS = 10 µM). 16 hours following the addition of the compounds, luciferase activity will be measured using Amplight reagent.
Structure (SMILES),Potency,"activity change, negative = inhibition"
COc1ccc(-n2c(C)c(C(C)=O)c3ccccc32)cc1,7.43 µM (active) and 6.62 µM (active),–
Fc1cc(Nc2nc(-c3ccncc3)nc3ccccc23)ccc1-c1ccncc1,–,16.6%
Cc1ccc(Nc2nc(-c3ccncc3)nc3ccccc23)cc1F,–,-27.9%
CSc1ccccc1-c1ccc(Nc2nc(-c3ccncc3)nc3ccccc23)cc1F,18.7 µM (active),–
Fc1cc(Nc2nc(-c3ccncc3)nc3ccccc23)ccc1-c1cccnc1,–,8.42%
Fc1cc(Nc2nc(-c3ccncc3)nc3ccccc23)ccc1OCC(F)(F)F,–,-19.7%
Cc1cc(-c2nc(Nc3ccc(F)c(F)c3)c3ccccc3n2)cc(C)n1,–,10.5%
Fc1ccc(Nc2nc(-c3ccnc(N4CCCCC4)c3)nc3ccccc23)cc1F,–,-17%
c1ccc2c(Nc3ccn[nH]3)nc(-c3ccncc3)nc2c1,4.69 µM (active),–
Fc1cc(Nc2nc(-c3ccncc3)nc3ccccc23)ccc1-n1cncn1,inactive,–
COc1ccc(-c2nc(Nc3ccc(F)c(F)c3)c3ccccc3n2)cc1,–,10.2%
O=c1cc(-c2nc(Nc3ccc(F)c(F)c3)c3ccccc3n2)cc[nH]1,–,-7.61%
CN1CCN(c2cc(-c3nc(Nc4ccc(F)c(F)c4)c4ccccc4n3)ccn2)CC1,23.5 µM (active),–
Fc1cc(Nc2nc(-c3ccncc3)nc3ccccc23)ccc1-c1cccc(OC(F)(F)F)c1,23.5 µM (active),–
Fc1ccccc1-c1ccc(Nc2nc(-c3ccncc3)nc3ccccc23)cc1F,16.6 µM (active),–
N#Cc1cc(-c2nc(Nc3ccc(F)c(F)c3)c3ccccc3n2)ccn1,–,-37%
CCOC(=O)c1ccc2c(c1)c(C(C)=O)c(C)n2-c1ccc(OC)cc1,–,10.6%
Cc1noc(C)c1-c1ccc(Nc2nc(-c3ccncc3)nc3ccccc23)cc1F,18.7 µM (active),–
Fc1cc(Nc2nc(-c3ccncc3)nc3ccccc23)ccc1-c1cccc(OC(F)F)c1,–,7.46%
Fc1ccc(-c2ccc(Nc3nc(-c4ccncc4)nc4ccccc34)cc2F)c(Cl)c1,11.8 µM (active),–

Structure (SMILES),Potency,"activity change, negative = inhibition"
COc1cc(Nc2nc(-c3ccncc3)nc3ccccc23)ccc1N1CCN(C)CC1,–,7.99%
Cc1nc2ccc(Nc3nc(-c4ccncc4)nc4ccccc34)cc2s1,–,10.6%
COc1cnccc1-c1nc(Nc2ccc(F)c(F)c2)c2ccccc2n1,13.2 µM (active),–
Fc1ccc(Nc2nc(-c3ccncc3Cl)nc3ccccc23)cc1F,–,-16.3%
Fc1cc(Nc2nc(-c3ccncc3)nc3ccccc23)ccc1-c1cc(F)c(F)c(F)c1,–,2.36%
COc1cc(-c2nc(Nc3ccc(F)c(F)c3)c3ccccc3n2)c(F)cn1,8.33 µM (active),–
Fc1cc(Nc2nc(-c3ccncc3)nc3ccccc23)ccc1-c1ccnc(C(F)(F)F)c1,–,-2.36%
Fc1cc(Nc2nc(-c3ccncc3)nc3ccccc23)ccc1C(F)(F)F,8.33 µM (active) and 13.2 µM (active),–
Fc1cc(Nc2nc(-c3ccncc3)nc3ccccc23)ccc1-c1cccc(C(F)(F)F)c1,18.7 µM (active),–
Fc1cc(Nc2nc(-c3ccncc3)nc3ccccc23)ccc1-c1cn[nH]c1,–,-11.2%
Cc1cnccc1-c1nc(Nc2ccc(F)c(F)c2)c2ccccc2n1,–,23.2%
Cc1cc(-c2nc(Nc3ccc(F)c(F)c3)c3ccccc3n2)ccn1,–,14.4%
Fc1cc(Nc2nc(-c3ccncc3)nc3ccccc23)ccc1-c1ccc2[nH]ncc2c1,–,-10.2%
Fc1cc(Nc2nc(-c3ccncc3)nc3ccccc23)ccc1-c1ccc(F)c(F)c1F,–,13%
Fc1cc(Nc2nc(-c3ccncc3)nc3ccccc23)ccc1N1CCNCC1,–,-12%
CN1CCN(c2ccc(Nc3nc(-c4ccncc4)nc4ccccc34)cc2F)CC1,–,-13.1%
Fc1cc(Nc2nc(-c3ccncc3)nc3ccccc23)ccc1N1CCCCC1,18.7 µM (active),–
Fc1cc(Nc2nc(-c3ccncc3)nc3ccccc23)ccc1-c1cncnc1,–,6.48%
Nc1cc(-c2nc(Nc3ccc(F)c(F)c3)c3ccccc3n2)ccn1,–,-27.1%
COc1cc(-c2nc(Nc3ccc(F)c(F)c3)c3ccccc3n2)ccn1,–,17.9%

# Reference: PubChem BioAssay AID686915 (National Center for Advancing Translational Sciences (NCATS), 2013)
